Experiment [1] in a line: Primary qHTS for inhibitors of nuclear receptor binding SET domain protein 2 (NSD2) in an isogenic RCH-ACV NSD2 p.E1099K mutant (9B) (AID 1645876).
A short description of experiment [2]: Primary qHTS for inhibitors of nuclear receptor binding SET domain protein 2 (NSD2) in an RCH-ACV wild type WT cells (2C) (AID 1645877). On the technique in general: Quantitative high-throughput screening tests each substance at several concentrations.

Structures are written as SMILES. Results filed as inconclusive are left out. Entries that show only a call come without a potency. The source made the active and inactive calls. Calls come from the whole dose curve; as a rule, active = well fitted curve in the direction sought with a large enough effect; inconclusive = small, poorly fitted or top-dose-only effect, or another doubt; inactive = no such curve, though single readings can be large; an effect the other way counts as inactive or inconclusive.
Note: nearly all actives have a fitted effect of over 70% in size.
Potency is the fitted concentration of half-maximal effect.

Take `CN1[C@@H]2CC[C@H]1CC(OC(=O)C1C=Nc3ccccc31)C2` (some centres undefined): the Potency entry in experiment [1] and in experiment [2] was “inactive” each time.
Take `CC12CCC3C(CCC4(O)CC(O)CCC34C=O)C1(O)CCC2C1=CC(=O)OC1` (centres undefined): the values for the Potency in experiment [1] and in experiment [2] were 258 nM (active) and 515 nM (active), respectively.
For `CN[C@H]1[C@H](O)[C@H](O[C@@H]2[C@@H](O)[C@H](O[C@H]3O[C@H]([C@H](C)O)[C@@H](O)[C@H](O)[C@H]3N)[C@@H](N)C[C@H]2N)OC[C@@]1(C)O`, in that order: “inactive” and “inactive”.
For `C=C[C@H]1[C@H](O[C@@H]2O[C@H](CO)[C@@H](O)[C@H](O)[C@H]2O)OC=C2C(=O)OCC[C@H]21`, in that order: “inactive” and “inactive”.
Consider `N#C[C@@H](O[C@@H]1O[C@H](CO[C@@H]2O[C@H](CO)[C@@H](O)[C@H](O)[C@H]2O)[C@@H](O)[C@H](O)[C@H]1O)c1ccccc1`, for which the Potency entry in experiment [1] and in experiment [2] was “inactive” in each case.
With `COC1C(O)C(C)OC(OC2C(CO)O[C@@H](O[C@@H]3CC4CCC5C(CC[C@]6(C)[C@@H](C7=CC(=O)OC7)CC[C@]56O)[C@@]4(C)[C@H](O)C3)C(O)C2O)C1O` (some centres undefined), the Potency was 430 nM (active) in experiment [1] and 483 nM (active) in experiment [2].
Regarding `CCC1NC(=O)C2C(Cl)C(Cl)CN2C(=O)C(C(C)O)NC(=O)CC(c2ccccc2)NC(=O)C(CO)NC1=O` (centres undefined), the Potency entry in experiment [1] and in experiment [2] was “inactive” in each case.
For `CC(CCc1ccc(O)cc1)O[C@@H]1O[C@H](CO[C@H]2OC[C@](O)(CO)[C@H]2O)[C@@H](O)[C@H](O)[C@H]1O` (some centres undefined), the Potency result in experiment [1] and in experiment [2] was “inactive” in each case.
With `COC1C(O)C(OC2CCC3(C=O)C(CCC4C3CCC3(C)C(C5=CC(=O)OC5)CCC43O)C2)OC(C)C1OC1OC(CO)C(O)C(O)C1O` (centres undefined), the Potency was 171 nM (active) in experiment [1] and 342 nM (active) in experiment [2].
The corresponding values for `COC1CC(O[C@H]2CC[C@]3(C=O)C4CC[C@]5(C)[C@@H](C6=CC(=O)OC6)CC[C@]5(O)[C@@H]4CC[C@]3(O)C2)OC(C)C1O[C@@H]1O[C@H](CO)[C@@H](O)[C@H](O)[C@H]1O` (some centres undefined) are 54.1 nM (active) and 85.8 nM (active).
The corresponding values for `COC(=O)C1(C)CCC(=O)C2(C)c3c(O)cc(C(C)C)cc3C(O)C(OC(C)=O)C12` (centres undefined) are “inactive” and “inactive”.
For `O=C(O)c1ccnc2cc(C(OCCN3CCCCC3)c3ccccc3Cl)[nH]c12` (centres undefined), in that order: “inactive” and “inactive”.

Source of the values: PubChem BioAssay (NCATS).
